Assay outcomes from PubChem BioAssay.
This is a sample that favours compounds with a hit; in the whole collection about 3% have one here.
PAFAH1B3 FP inh: inhibitors of human PAFAH1B3; Q15102; recombinant PAFAH1B3, FP-rhodamine probe, fluorescence polarization; inhibition, % at 3.39 µM; 340,000 compounds, 0.28% hits; AID 492972;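 active means inhibition above the screen-wide average of all tested compounds plus 3 SD, cut at about 25% in these data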;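 further: 0% = enzyme with DMSO only and 100% = wells lacking PAFAH1B3 protein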
PAFAH1B2 inh: PAFAH1B2 (human) inhibition; inhibition, % at 3.39 µM; AID 492953; 340,000 compounds, 1.2% hits; P68402; recombinant PAFAH1B2, FP-rhodamine activity probe, fluorescence polarization;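 active means inhibition above the mean of all tested compounds plus 3 SD, cut at about 24% in these data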;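 further: 0% = enzyme with DMSO and 100% = wells lacking PAFAH1B2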
Target sequence (P68402 whole entry, looked up): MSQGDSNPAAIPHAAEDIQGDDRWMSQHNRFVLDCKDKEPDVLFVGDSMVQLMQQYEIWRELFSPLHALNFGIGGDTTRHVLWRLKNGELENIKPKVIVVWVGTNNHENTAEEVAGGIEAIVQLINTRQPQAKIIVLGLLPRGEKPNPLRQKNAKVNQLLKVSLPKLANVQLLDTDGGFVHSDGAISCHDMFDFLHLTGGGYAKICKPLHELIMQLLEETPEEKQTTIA
DAGLB inhibitor: diacylglycerol lipase beta (human) inhibition. inhibition, % at 5.17 µM. 340,000 compounds, 0.059% hits. HEK293T DAGLB membrane lysate, EnzChek fluorogenic substrate. Q8NCG7; in the data active means inhibition above about 34%;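 further: 0% = enzyme with vehicle and 100% = wells lacking enzyme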
pPAFAH inh: pPAFAH (human) enzyme inhibition | 330,000 compounds, 1.5% hits | Q13093 | recombinant pPAFAH, FP-rhodamine probe fluorescence polarization | inhibition, % at 3.39 µM | AID 463082;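 active means inhibition above the mean inhibition across the screen plus 3 SD, cut at about 25% in these data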;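 further: inhibitors block binding of the rhodamine activity-based probe so polarization drops; 0% = enzyme with DMSO and 100% = wells lacking pPAFAH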
PAFAH2 FP inh: PAFAH2 (human) inhibition | Q99487 | recombinant PAFAH2, FP-rhodamine activity probe, fluorescence polarization | inhibition, % at 3.39 µM | 340,000 compounds, 0.99% hits;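 active means inhibition above the mean over all tested compounds plus 3 SD, cut at about 30% in these data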;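 further: inhibitors block probe labeling of enzyme so polarization drops; 0% = enzyme with DMSO and 100% = wells lacking PAFAH2 protein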
ATG4B inh: ATG4B (human) cysteine protease inhibition. 340,000 compounds, 0.51% hits. inhibition, % at 8.33 µM. AID 504462. Q9Y4P1. ATG4B cleavage of LC3-PLA2, NBD-HPC fluorescence, 1 h; in the data active means inhibition above about 40%
Target sequence (Q9Y4P1 whole entry, looked up): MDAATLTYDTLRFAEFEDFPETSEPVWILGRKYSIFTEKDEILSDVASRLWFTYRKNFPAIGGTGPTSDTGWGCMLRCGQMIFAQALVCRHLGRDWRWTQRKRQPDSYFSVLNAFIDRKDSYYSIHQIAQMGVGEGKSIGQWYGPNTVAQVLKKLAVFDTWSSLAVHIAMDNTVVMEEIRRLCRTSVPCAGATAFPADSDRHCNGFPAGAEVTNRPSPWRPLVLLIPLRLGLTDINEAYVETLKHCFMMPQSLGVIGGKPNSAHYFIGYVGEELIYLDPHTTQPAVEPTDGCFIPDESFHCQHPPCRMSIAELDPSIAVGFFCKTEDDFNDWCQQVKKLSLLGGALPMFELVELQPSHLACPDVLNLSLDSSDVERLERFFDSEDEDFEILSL
pPAFAH FP conf: confirmation of human plasma PAF acetylhydrolase (pPAFAH) inhibitors | shares compounds with pPAFAH inh | recombinant pPAFAH, FP-Rh probe fluorescence polarization | inhibition, % at 3.39 µM | 2,300 compounds, 72% hits;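 active means mean inhibition of the triplicate above the hit cutoff set for the earlier primary screen, cut at about 25% in these data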;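 further: 0% = enzyme with DMSO and 100% = wells lacking pPAFAH enzyme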
PAFAH2 confirm: PAFAH2 (human) inhibition, confirmed; shares compounds with PAFAH2 FP inh; inhibition, % at 3.39 µM; recombinant PAFAH2, FP-rhodamine activity probe, fluorescence polarization; 2,300 compounds, 65% hits;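 active means mean inhibition over three repeats above a set limit taken from the earlier primary screen, cut at about 30% in these data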;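 further: inhibitor blocks binding of rhodamine activity probe so polarization falls; 0% = enzyme with DMSO and 100% = wells lacking PAFAH2 protein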
DAGLB inh conf: DAGLB (human) inhibition, confirmation screen; shares compounds with DAGLB inhibitor; HEK293T DAGLB membrane lysate, EnzChek fluorogenic substrate; inhibition, % at 5.17 µM; 190 compounds, 73% hits;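 active means mean inhibition over triplicate wells above a set limit taken from the primary lipase screen, cut at about 34% in these data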;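 further: 0% = DAGLB with DMSO and 100% = wells lacking DAGLB enzyme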
PLA2 counter: PLA2 (human) inhibition in ATG4B counter-screen; shares compounds with ATG4B inh; purified PLA2, NBD-C6-HPC fluorescence, 45 min; inhibition, % at 8.33 µM; 1,600 compounds, 66% hits; in the data active means inhibition above about 50%
Starred values were filed as active, the others as inactive.

For CC(=O)Nc1cc(C(=O)N2CCC3(CC2)OCCO3)ccc1S(=O)(=O)c1ccc(C)cc1 the results were PAFAH1B3 FP inh 9.1, PAFAH1B2 inh -3.4, DAGLB inhibitor -1.4, pPAFAH inh 4.4, PAFAH2 FP inh 7.5 and ATG4B inh -3.6.
`O=C1NC(=S)N(c2ccccc2)C(=O)/C1=C/c1ccco1` gave PAFAH1B3 FP inh 5.9, PAFAH1B2 inh 1.9, DAGLB inhibitor 2.7, pPAFAH inh 24.0, PAFAH2 FP inh 30.0*, ATG4B inh 58.6* and PAFAH2 confirm 58.8*.
`CC(=O)Nc1ccc(C(c2c(O)c3ccccc3oc2=O)c2c(C)n(C)n(-c3ccccc3)c2=O)cc1` (centres undefined) gave PAFAH1B3 FP inh -1.3, PAFAH1B2 inh 0.3, DAGLB inhibitor -2.2, pPAFAH inh 0.9, PAFAH2 FP inh -3.2 and ATG4B inh -2.2.
Screening O=c1[nH]c(=S)n(-c2ccc(Cl)cc2)c(O)c1C=Nc1ccc(N2CCOCC2)cc1 returned PAFAH1B3 FP inh 5.3, PAFAH1B2 inh 0.1, DAGLB inhibitor 1.8, pPAFAH inh 43.3*, PAFAH2 FP inh 13.7, ATG4B inh 1.0 and pPAFAH FP conf 20.3.
Screening CC(=O)c1ccc2c(c1)C1C(Cl)C(Sc3ccccc3[N+](=O)[O-])CC1C(C(=O)O)N2 (centres undefined) returned PAFAH1B3 FP inh 30.8*, PAFAH1B2 inh 7.7, DAGLB inhibitor 36.1*, pPAFAH inh 54.1*, PAFAH2 FP inh 41.8*, ATG4B inh 8.9, pPAFAH FP conf 27.4* and DAGLB inh conf 31.1.
For COC(/C(C)=C/C=C/C(C)=C/c1coc(C)n1)C(C)C1CC(O)C2(C)OC2C=CC(C)C2CC(CC(=O)O2)CC2OC2C(=O)O1 (centres undefined) the results were PAFAH1B3 FP inh -5.1, PAFAH1B2 inh -3.7, DAGLB inhibitor -2.7, PAFAH2 FP inh -3.0 and ATG4B inh -7.6.
`NP(=O)(OCCCCc1ccccc1)Oc1ccccc1Cl` (centres undefined) gave PAFAH1B3 FP inh 45.6*, PAFAH1B2 inh 98.7*, DAGLB inhibitor 38.6*, pPAFAH inh 70.5*, PAFAH2 FP inh 30.6*, ATG4B inh 16.9, pPAFAH FP conf 74.3* and DAGLB inh conf 39.6*.
`Cc1cc(-c2cc(C)c(N)c(C)c2)cc(C)c1N` gave PAFAH1B3 FP inh 3.5, PAFAH1B2 inh -1.8, DAGLB inhibitor 0.7, PAFAH2 FP inh 7.7 and ATG4B inh -1.5.
Screening CN1C2CNC(=O)CC1C1CCC2C1 (centres undefined) returned DAGLB inhibitor -3.9.
C[C@@H]1CN([C@@H](C)CO)C(=O)CCCn2cc(nn2)CO[C@H]1CN(C)C(=O)Oc1cccc2ccccc12 was read as DAGLB inhibitor 2.4.
`Cc1c(C(c2ccc(Cl)cc2Cl)c2c(O)c3ccccc3oc2=O)c(=O)n(-c2ccccc2)n1C` (centres undefined) gave PAFAH1B3 FP inh 2.9, PAFAH1B2 inh 2.5, DAGLB inhibitor 1.5, pPAFAH inh 2.0, PAFAH2 FP inh 39.0*, ATG4B inh 7.0 and PAFAH2 confirm 33.1*.
For CC[C@H](C)/C=C(C)/C=C/C1=CC2=C(Cl)C(=O)[C@](C)(OC(C)=O)C(=O)C2=CO1 the results were PAFAH1B3 FP inh 6.8, PAFAH1B2 inh 9.7, DAGLB inhibitor 27.8, pPAFAH inh 67.4*, PAFAH2 FP inh 40.1*, ATG4B inh 55.1*, pPAFAH FP conf 87.1* and PLA2 counter 71.0*.
For CCCc1nc2ccccc2c(=O)n1-c1ccc(OC)cc1 the results were PAFAH1B3 FP inh 5.2, PAFAH1B2 inh 6.7, DAGLB inhibitor -2.7, pPAFAH inh -1.4, PAFAH2 FP inh 6.5 and ATG4B inh -7.8.
For Cc1ccc(/C=C2\C(=O)NC(=O)N(CC3CCCO3)C2=O)s1 (centres undefined) the results were PAFAH1B3 FP inh 2.4, PAFAH1B2 inh 5.4, DAGLB inhibitor 4.7, pPAFAH inh -0.1, PAFAH2 FP inh 33.2*, ATG4B inh -2.4 and PAFAH2 confirm 8.0.
CCC1(Cc2ccccc2)C(=O)NC(=S)N(C)C1=O (centres undefined) was read as PAFAH1B3 FP inh 5.9, PAFAH1B2 inh 8.4, DAGLB inhibitor -3.6, PAFAH2 FP inh -2.1 and ATG4B inh -1.4.
`CN1C(=O)C(=Cc2ccc(SC3CCCCC3)o2)C(=O)N(C)C1=O` gave PAFAH1B3 FP inh -2.2, PAFAH1B2 inh 20.1, DAGLB inhibitor 8.5, pPAFAH inh 11.7, PAFAH2 FP inh 29.7*, ATG4B inh -4.2 and PAFAH2 confirm 33.2*.
`CSc1ccc(C(c2c(O)c3ccccc3oc2=O)c2c(C)n(C)n(-c3ccccc3)c2=O)cc1` (centres undefined) gave PAFAH1B3 FP inh 10.9, PAFAH1B2 inh 2.8, DAGLB inhibitor 2.0, pPAFAH inh 5.7, PAFAH2 FP inh 39.5*, ATG4B inh 2.7 and PAFAH2 confirm 27.4.
Screening O=C(O)c1cccc2c1NC(C(=O)O)C1CC(Sc3ccccc3[N+](=O)[O-])C(Cl)C21 (centres undefined) returned PAFAH1B3 FP inh 49.2*, PAFAH1B2 inh 30.8*, DAGLB inhibitor 38.6*, pPAFAH inh 95.7*, PAFAH2 FP inh 81.7*, ATG4B inh 32.5, pPAFAH FP conf 78.8* and DAGLB inh conf 12.8.
Screening Cn1cc(C(=O)OCC(=O)NC2CCCC2)c2ccccc21 returned PAFAH1B3 FP inh -0.1, PAFAH1B2 inh -1.5, DAGLB inhibitor -3.7, pPAFAH inh 5.0, PAFAH2 FP inh 58.7*, ATG4B inh -2.9 and PAFAH2 confirm 37.0*.
`Cc1ccc(S(=O)(=O)Nc2cc(C(=O)N3CCC4(CC3)OCCO4)ccc2N2CCCCC2)cc1` gave PAFAH1B3 FP inh 3.1, PAFAH1B2 inh 7.2, DAGLB inhibitor -5.9, pPAFAH inh 21.2, PAFAH2 FP inh 59.7*, ATG4B inh 2.0 and PAFAH2 confirm 49.1*.
Screening COC(=O)C1=C(c2ccc(OC(F)(F)F)cc2)C[C@@H]2CC[C@H]1N2C(=O)NCc1cc(C)oc1C(F)(F)F returned PAFAH1B3 FP inh 9.4, PAFAH1B2 inh 3.4, DAGLB inhibitor -16.0, pPAFAH inh 7.8, PAFAH2 FP inh -4.5 and ATG4B inh 0.2.
C[C@@H]1CN([C@@H](C)CO)C(=O)CCCn2nncc2CO[C@@H]1CN(C)C(=O)Oc1cccc2ccccc12 was read as DAGLB inhibitor -4.2.
